PubChem BioAssay AID1851 (National Center for Advancing Translational Sciences (NCATS), 2009)
About 5,100 (32%) of roughly 16,000 compounds were called active. Roughly 25% stayed inconclusive and do not appear here. The list shows a part of the results. Unmarked numbers belong to inactive results. Calls follow the shape of the dose curve; as a rule, active = well fitted curve in the direction sought with a large enough effect; inconclusive = small, poorly fitted or top-dose-only effect, or effect the other way; inactive = no such curve, though single readings can be large or run the other way.

Target: Cytochrome P450 3A4 (Homo sapiens) (UniProt P08684)
Sequence (P08684 whole entry, looked up): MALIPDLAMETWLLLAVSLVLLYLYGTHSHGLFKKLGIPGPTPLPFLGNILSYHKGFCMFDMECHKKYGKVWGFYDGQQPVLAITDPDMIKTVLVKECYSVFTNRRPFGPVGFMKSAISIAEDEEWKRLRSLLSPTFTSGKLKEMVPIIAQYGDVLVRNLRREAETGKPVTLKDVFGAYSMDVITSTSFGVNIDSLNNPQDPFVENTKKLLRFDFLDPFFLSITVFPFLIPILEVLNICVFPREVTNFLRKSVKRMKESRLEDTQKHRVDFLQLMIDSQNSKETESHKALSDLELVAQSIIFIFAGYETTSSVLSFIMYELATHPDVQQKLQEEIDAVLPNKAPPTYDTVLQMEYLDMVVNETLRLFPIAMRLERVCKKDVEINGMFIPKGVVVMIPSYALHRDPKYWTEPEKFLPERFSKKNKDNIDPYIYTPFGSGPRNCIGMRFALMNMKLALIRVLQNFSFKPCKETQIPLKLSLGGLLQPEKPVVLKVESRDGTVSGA
Test: Cytochrome panel assay with activity outcomes
Conditions: recombinant CYP, pro-luciferin dealkylation, luminescence, p450-cyp3a4; series mostly up to 57.1 µM; activity, negative = inhibition: at the top concentration
% is scaled to controls: 0 for no effect and ±100 for the full control effect.

With `CS(=O)(=O)N1CCC[C@@]2(CCN(C(=O)Nc3ccccc3)C2)C1` as the compound, how does the AC50 read?
Its AC50 is “inactive”.

How did the AC50 turn out when `FC(F)(F)c1ccccc1-c1ccc2ncnc(NCc3cccs3)c2c1` was run?
Its AC50 is 5.01 µM (active).

With `Cc1cccc(CNc2ccnc(-c3ccoc3)n2)c1` as the compound, how does the AC50 read?
Its AC50 is 1 µM (active).

Which “activity, negative = inhibition” value does the source give for `CCCCNC(=O)C(=O)NC(C)CCc1ccccc1` (stereo not given) here?
Its value is 1.86%.

How did the AC50 turn out when `O=c1cnc2cnc(N3CCNCC3)nc2n1Cc1ccc(F)cc1` was run?
The AC50 was 7.94 µM (active).

With `CCON=C1C(C)(C)C(C)(C)C(C)(C)C1(C)C` as the compound, how does the activity, negative = inhibition read?
Its activity, negative = inhibition is -9.31% [at 11.4 µM].

How did the AC50 turn out when `COC(=O)[C@@H]1CC[C@H](C)[C@@H](c2ccc(C)cc2)N1C(=O)c1ccc(/C=N\OC[C@@H](C)[C@H](OCc2ccccc2)C(C)C)cc1` was run?
The AC50 was 3.98 µM (active).

How did the “activity, negative = inhibition” value turn out when `Nc1ccc(N2CCN(C(=O)c3ccco3)CC2)cc1` was run?
The value was -20.2%.

How did the “activity, negative = inhibition” value turn out when `O=C(NNC(=O)c1ccccc1O)c1ccc(Cl)cc1` was run?
Its value is 25.4%.

Which “activity, negative = inhibition” value does the source give for `CCOC(=O)[C@H](N)/C=C(\C)CP(=O)(O)O` here?
Its value is -11.1%.

For `O=C1[C@H]2[C@H]3[C@H](O)[C@H](O)C/C(=N/OC[C@@H](O)COCc4ccco4)[C@H]3CC[C@@H]2C(=O)N1C[C@@H]1CCCO1`, which activity, negative = inhibition is on record?
Its activity, negative = inhibition is -13.4% [at 11.4 µM].

For `O[C@@H](COc1cccc2ccccc12)CN1CCOCC1`, which activity, negative = inhibition is on record?
The activity, negative = inhibition was -6.73% [at 11.4 µM].

Which AC50 does the source give for `O=C(Nc1ccn(Cc2ccccc2F)n1)c1ccc(COc2cc(Cl)ccc2Cl)o1` here?
Its AC50 is 0.891 µM (active).

How did the activity, negative = inhibition turn out when `NC1=N[C@H](c2ccc(Cl)cc2)N(c2ccc(S(=O)(=O)Nc3ncccn3)cc2)C(N)=N1` was run?
Its activity, negative = inhibition is 6.25% [at 11.4 µM].

For `CCOc1ccc(-c2nnn(CC(=O)Nc3cc(OC)ccc3OC)n2)cc1OCC`, which AC50 is on record?
Its AC50 is 3.55 µM (active).

How did the “activity, negative = inhibition” value turn out when `Cc1nc(Cl)c(C#N)cc1-c1ccccc1` was run?
Its value is -8.93%.

With `CSc1nc(C)c2c(n1)N(c1ccc(C(C)C)cc1)CC2` as the compound, how does the “activity, negative = inhibition” value read?
The value was -16.2%.

How did the AC50 turn out when `Cc1cc(NC(=O)COC(=O)c2ccc(S(=O)(=O)N3CCCc4ccccc43)cc2)no1` was run?
The AC50 was 0.891 µM (active).

How did the activity, negative = inhibition turn out when `Cc1ccnc(NS(=O)(=O)c2ccc(N=[N+]=[N-])cc2)n1` was run?
The activity, negative = inhibition was 1.05% [at 11.4 µM].

For `N#C/C(=C\Nc1ccccn1)C(=O)c1ccco1`, which activity, negative = inhibition is on record?
Its activity, negative = inhibition is -18.7% [at 11.4 µM].

`O=C(O)CN(CCN(CC(=O)O)CC(=O)O)CC(=O)O.[Cu]` was tested. Which activity, negative = inhibition did it give?
The activity, negative = inhibition was 10.2% [at 11.4 µM].

Which activity, negative = inhibition does the source give for `O=S(=O)(CC(O)COc1ccccc1Cl)c1ccccc1` (stereo not given) here?
Its activity, negative = inhibition is -5.32% [at 11.4 µM].

`O=C(OCC1CC(c2ccccc2)=NO1)c1ccc(Cl)cc1` (stereo not given) was tested. Which “activity, negative = inhibition” value did it give?
Its value is -4.52%.

With `COc1ccc(/C=C(\C#N)C(N)=O)c(OC)c1` as the compound, how does the AC50 read?
Its AC50 is 2.51 µM (active).

For `C[C@@]1(C(=O)O)CCC[C@@H]1C(=O)O`, which activity, negative = inhibition is on record?
The activity, negative = inhibition was -5.72% [at 11.4 µM].
